Compounds without any hit were thinned out: in the full panel of roughly 83,000, 20% have a hit.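 Percent growth is the endpoint: 0 to 100 indicates growth inhibition (40 means 60% inhibition), 0 means no net growth, and negative values indicate cell death.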 Values without a mark were called inactive. The source made the active and inactive calls. The calls were made as follows: active = growth percent below 10; inactive = the rest.

Among the test systems are NCI-H23 lung; NCI-H226 lung; NCI-H322M lung; NCI-H460 lung; HOP-92 NSCLC; NCI-H522 lung; A549/ATCC NSCLC; 786-0 renal; DU-145 prostate; K-562 leukemia; MALME-3M melanoma; MDA-MB-231 breast; RXF 393 renal; SF-268 CNS; SF-295 CNS; SF-539 CNS; UACC-257 melanoma; M14 melanoma; HOP-62 NSCLC; COLO 205 colon.
What all share (assay): NCI-60 one-dose screen, 48 h (100 = growth as untreated, 0 = no growth, -100 = all killed)
Holding throughout (conditions): 10 µM

Consider `COc1ccc(OC)c(/C=C2\CCc3ccccc3C2=O)c1`, for which the growth is 62.7% with NCI-H23 lung; 76.5% in the assay with NCI-H226 lung; 70% with NCI-H322M lung; 13.9% in the assay with NCI-H460 lung; 45.2% in the assay on HOP-92 NSCLC; 22.5% with NCI-H522 lung. The growth was 42.6% in the assay with A549/ATCC NSCLC; 46.9% with 786-0 renal; 55.5% in the assay on DU-145 prostate; 18.3% with K-562 leukemia; 63.4% in the assay with MALME-3M melanoma; 52.9% in the assay on MDA-MB-231 breast. In addition, the growth in the assay on RXF 393 renal is 60.3%; with SF-268 CNS it was 56.3%; in the assay on SF-295 CNS, 32%; in the assay on SF-539 CNS it was 26%; with UACC-257 melanoma, 75.3%; in the assay on M14 melanoma, 15%.
`O=c1cc2oc3cc(O)c(O)cc3c(-c3ccccc3O)c-2cc1O`: the growth in the assay on NCI-H23 lung is 82.4%; in the assay on NCI-H226 lung, 87%; with NCI-H322M lung, 57.5%; in the assay on HOP-62 NSCLC it was 63%; with NCI-H522 lung, 66.8%; in the assay with A549/ATCC NSCLC, 108%. Besides, the growth with 786-0 renal was 57.2%; with COLO 205 colon, 126%; with DU-145 prostate it was 86%; with K-562 leukemia it was 54.1%; in the assay on MALME-3M melanoma it was 105%; in the assay with MDA-MB-231 breast it was 81.9%. The growth in the assay with RXF 393 renal was 60.1%; in the assay with SF-268 CNS, -1.76% (active); with SF-295 CNS it was 101%; in the assay with SF-539 CNS it was 52.3%; in the assay with UACC-257 melanoma, 130%; in the assay with M14 melanoma, 77.1%.
Take `Cc1ccc(C(O)C2CC2)cc1` (stereo not drawn): the growth in the assay with NCI-H23 lung was 103%; in the assay with NCI-H226 lung, 91.9%; with NCI-H322M lung, 97.1%; in the assay on HOP-62 NSCLC, 106%; with NCI-H522 lung, 107%; with A549/ATCC NSCLC it was 95.9%. In addition, the growth was 103% in the assay on 786-0 renal; 110% in the assay with COLO 205 colon; 113% in the assay on DU-145 prostate; 98.6% in the assay with K-562 leukemia; 101% in the assay with MALME-3M melanoma; 105% with MDA-MB-231 breast. Besides, the growth in the assay on RXF 393 renal is 102%; in the assay on SF-268 CNS, 108%; with SF-295 CNS, 97%; with SF-539 CNS, 96.7%; in the assay on UACC-257 melanoma, 89.5%; in the assay with M14 melanoma, 109%.
Regarding `CNS(=O)(=O)c1ccc(Cl)c(Cl)c1`, the growth with NCI-H23 lung was 110%; in the assay with NCI-H226 lung, 86.4%; with NCI-H322M lung, 103%; in the assay on HOP-62 NSCLC, 82.3%; with NCI-H522 lung, 97.8%; in the assay on A549/ATCC NSCLC it was 104%. In addition, the growth in the assay on 786-0 renal is 85.9%; in the assay with COLO 205 colon, 114%; in the assay with DU-145 prostate, 111%; with K-562 leukemia, 99.5%; with MALME-3M melanoma, 111%; in the assay with MDA-MB-231 breast, 98.2%. Further, the growth in the assay with RXF 393 renal was 99.7%; with SF-268 CNS, 96.1%; in the assay on SF-295 CNS, 101%; with SF-539 CNS, 91.7%; in the assay with UACC-257 melanoma, 124%; in the assay on M14 melanoma it was 98.5%.
Turning to `CCOC(=O)CCCC(=O)OCC`, the growth with NCI-H23 lung was 97.9%; in the assay with NCI-H226 lung, 104%; with NCI-H322M lung it was 99.2%; in the assay with NCI-H460 lung, 105%; with HOP-92 NSCLC, 101%; with NCI-H522 lung, 105%. In addition, the growth with A549/ATCC NSCLC is 101%; with 786-0 renal, 102%; in the assay with COLO 205 colon it was 101%; with DU-145 prostate it was 103%; with K-562 leukemia it was 101%; in the assay with MALME-3M melanoma, 95.7%. For the same compound, the growth in the assay on MDA-MB-231 breast is 100%; with SF-268 CNS, 96.7%; with SF-295 CNS, 101%; in the assay on SF-539 CNS, 98.4%; in the assay on UACC-257 melanoma, 99%; with M14 melanoma it was 99.2%.
Regarding `O=C(/C(=N/O)c1ccccc1)c1ccccc1`, the growth with NCI-H23 lung was 105%; in the assay on NCI-H226 lung, 91.2%; with NCI-H322M lung, 95.8%; in the assay with NCI-H460 lung, 108%; in the assay on HOP-92 NSCLC, 96.6%; with NCI-H522 lung, 109%. The growth is 98.1% in the assay with A549/ATCC NSCLC; 98.1% in the assay with 786-0 renal; 111% in the assay with DU-145 prostate; 120% in the assay with K-562 leukemia; 82% in the assay on MALME-3M melanoma; 98.5% in the assay on MDA-MB-231 breast. Further, the growth in the assay with RXF 393 renal was 102%; with SF-268 CNS, 100%; in the assay with SF-295 CNS, 94.4%; with SF-539 CNS, 104%; in the assay on UACC-257 melanoma, 97%; with M14 melanoma, 108%.
As for `O=C(O)c1ccnc(Br)c1`, the growth is 97.8% with NCI-H23 lung; 92.6% with NCI-H226 lung; 106% in the assay on NCI-H322M lung; 104% in the assay with NCI-H460 lung; 96.9% in the assay with HOP-92 NSCLC; 105% in the assay on NCI-H522 lung. Moreover, the growth was 102% in the assay with A549/ATCC NSCLC; 102% with 786-0 renal; 107% with COLO 205 colon; 111% with DU-145 prostate; 109% in the assay on K-562 leukemia; 107% in the assay with MALME-3M melanoma. Moreover, the growth is 115% with MDA-MB-231 breast; 106% with RXF 393 renal; 107% in the assay on SF-268 CNS; 100% in the assay with SF-295 CNS; 97.5% with SF-539 CNS; 104% in the assay with UACC-257 melanoma. The growth with M14 melanoma is 107%.
On to `CCC/C=C(/C(C)=O)C(=O)OCC`, for which the growth was 107% in the assay with NCI-H23 lung; 95.7% with NCI-H226 lung; 110% in the assay with NCI-H322M lung; 108% with HOP-62 NSCLC; 111% with NCI-H522 lung; 90.8% in the assay on A549/ATCC NSCLC. In addition, the growth in the assay on 786-0 renal is 113%; in the assay on COLO 205 colon, 113%; in the assay with DU-145 prostate, 114%; in the assay with K-562 leukemia it was 104%; with MALME-3M melanoma, 118%; in the assay on MDA-MB-231 breast, 105%. The growth in the assay on SF-268 CNS was 84.5%; in the assay on SF-295 CNS it was 282%; in the assay on SF-539 CNS, 117%; in the assay on UACC-257 melanoma it was 81.2%; with M14 melanoma, 118%.
`CCCCC(CC)COC(C)=O` (stereo not drawn): the growth in the assay with NCI-H23 lung was 100%; in the assay on NCI-H226 lung, 105%; in the assay on NCI-H322M lung, 98%; in the assay on NCI-H460 lung, 106%; with HOP-92 NSCLC, 95.6%; in the assay with NCI-H522 lung, 105%. For the same compound, the growth with A549/ATCC NSCLC was 105%; with 786-0 renal, 96%; in the assay with COLO 205 colon it was 100%; with DU-145 prostate, 106%; with K-562 leukemia it was 95.1%; in the assay on MALME-3M melanoma it was 96.4%. Also, the growth in the assay on MDA-MB-231 breast is 106%; with RXF 393 renal, 117%; in the assay with SF-268 CNS, 96.6%; with SF-295 CNS, 99.3%; in the assay on SF-539 CNS, 92.1%; in the assay on UACC-257 melanoma, 104%. Besides, the growth with M14 melanoma is 102%.
